Each sequence was assayed against T1, ELF5 (Homo sapiens, UniProt Q9UKW6-2 1-255) (assay: DAPPL (digital affinity profiling via proximity ligation, sequencing); 10 mM Tris-HCl pH 7.5, 50 mM NaCl, 1 mM DTT, 4% glycerol, room temperature, 30 min; GST-TFs on glutathione beads, 16-mer random dsDNA library, 0.1% formaldehyde crosslink after washing; high values mean tight binding). Conditions: protein: recombinant; tags: N-terminal GST; dsDNA, one strand shown.
T1 sequence: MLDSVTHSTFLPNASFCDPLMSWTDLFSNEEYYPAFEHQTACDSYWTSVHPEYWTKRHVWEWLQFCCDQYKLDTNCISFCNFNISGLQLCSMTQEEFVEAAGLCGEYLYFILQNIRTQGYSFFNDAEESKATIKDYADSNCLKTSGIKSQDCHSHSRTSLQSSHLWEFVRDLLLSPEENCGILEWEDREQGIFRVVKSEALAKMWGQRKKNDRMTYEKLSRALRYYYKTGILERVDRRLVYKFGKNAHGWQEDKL
Outline: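 Sequencing on an Illumina NextSeq500 followed washing, crosslinking with 0.1% formaldehyde, proximity ligation (BsaI/T4 ligase, 1 h, 37 °C) and PCR amplification of pools that had been incubated for 30 min at room temperature with 200 nmole of a random double-stranded 16-mer DNA library in Tris/NaCl/DTT/glycerol buffer. Each pool held DNA-barcoded human transcription factors, expressed in yeast as GST fusions and captured on glutathione beads, plus a tag-only sample. Binding signal is a hexamer's read frequency for a factor divided by its frequency in the tag-only sample.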
With GGGATG the binding signal was 1.01 fold enrichment (6-mer frequency, TF over GST control). For AGTAGT, the binding signal was 1.07 fold enrichment (6-mer frequency, TF over GST control). With GGGAAG the binding signal was 1.24 fold enrichment (6-mer frequency, TF over GST control). In the case of TCCAGG, the binding signal is reported as 1.01 fold enrichment (6-mer frequency, TF over GST control). With GGAAGG the binding signal was 1 fold enrichment (6-mer frequency, TF over GST control). AGCAGG was tested, and the binding signal was 1.02 fold enrichment (6-mer frequency, TF over GST control). In the case of GAGGAA, the binding signal is reported as 1.11 fold enrichment (6-mer frequency, TF over GST control). CGGGAA was tested, and the binding signal was 1.06 fold enrichment (6-mer frequency, TF over GST control). In the case of CAAGGA, the binding signal is reported as 1.03 fold enrichment (6-mer frequency, TF over GST control).

From article PMC7862700, “An all-to-all approach to the identification of sequence-specific readers for epigenetic DNA modifications on cytosine”
